Test [1] has as its target Glucocorticoid receptor (Homo sapiens) (UniProt P04150). Briefly: GR-GFP Redistribution (AID 450;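 active = compounds whose dose series gives a full or clear partial fitted curve of increased nuclear translocation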; also: potency is read from the fitted curve at half-maximal effect). The settings on record: U2OS GR-GFP nuclear translocation, laser cytometry, 2 h.
Test [2] can be described thus: S16 Schwann cell PMP22 intronic element beta-lactamase assay (AID 624044; calls by dose curve; also: nearly all actives have a fitted effect of over 15% in size). The settings on record: S16 rat Schwann cells, PMP22 element beta-lactamase FRET, 24 h; series mostly up to 17.1 µM. An outline of the steps:
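Rat S16 Schwann cells with beta-Lac driven by a PMP22 intronic element, compound-treated 24 h at 37 °C. LiveBLAzer FRET B/G read: 460 nm normalized to potassium clavulanate vs DMSO; 535 nm FRET as viability; concentration-effect curves classified.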

For a further test, the system named is ATS95. The test is described as follows: qHTS profiling for inhibitors of Plasmodium falciparum proliferation (AID 504749). Also: nearly all actives have a fitted effect of over 60% in size. Also: potency is read from the fitted curve at half-maximal effect. The settings on record: P. falciparum in erythrocytes, SYBR Green DNA, 72 h; series mostly up to 12.8 µM. A digest of the protocol:
(§1)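 P. falciparum-infected erythrocytes (0.3% parasitemia, 2.5% hematocrit final) were exposed to compounds for 72 h at 37 C in 5% CO2, then lysed with SYBR Green buffer overnight at room temperature; parasite DNA fluorescence was normalized to artemisinin and DMSO controls.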

A further test relates to CP194. The description is as above. As to conditions: P. falciparum in erythrocytes, SYBR Green DNA, 72 h; series mostly up to 12.8 µM. A digest of the protocol:
as §1

The next test concerns CP211. The description is as above. As to conditions: P. falciparum in erythrocytes, SYBR Green DNA, 72 h; series mostly up to 12.8 µM. A digest of the protocol:
as §1

In a further test the test system is CP237. The test is described as above. The settings on record: P. falciparum in erythrocytes, SYBR Green DNA, 72 h; series mostly up to 12.8 µM. An outline of the steps: as §1
A further test has as its system CP247. Described as above. The settings on record: P. falciparum in erythrocytes, SYBR Green DNA, 72 h; series mostly up to 12.8 µM. An outline of the steps:
as §1

A further test relates to CP252. The description is as above. As to conditions: P. falciparum in erythrocytes, SYBR Green DNA, 72 h; series mostly up to 12.8 µM. An outline of the steps:
as §1

The next test deals with CP256. The test is described as above. The settings on record: P. falciparum in erythrocytes, SYBR Green DNA, 72 h; series mostly up to 12.8 µM. An outline of the steps:
as §1

The subject of a further test is CP266. The test is described as above. The settings on record: P. falciparum in erythrocytes, SYBR Green DNA, 72 h; series mostly up to 12.8 µM. A digest of the protocol: as §1
In the next test the test system is CP269. Described as above. As to conditions: P. falciparum in erythrocytes, SYBR Green DNA, 72 h; series mostly up to 12.8 µM. An outline of the steps:
as §1

Another test deals with CP286. The description is as above. As to conditions: P. falciparum in erythrocytes, SYBR Green DNA, 72 h; series mostly up to 12.8 µM. A digest of the protocol: as §1
Another test has as its system CP297. The test is described as above. As to conditions: P. falciparum in erythrocytes, SYBR Green DNA, 72 h; series mostly up to 12.8 µM. An outline of the steps: as §1
Another test relates to CP325. Described as above. The settings on record: P. falciparum in erythrocytes, SYBR Green DNA, 72 h; series mostly up to 12.8 µM. A digest of the protocol: as §1
For a further test, the system named is DIV14. The description is as above. The settings on record: P. falciparum in erythrocytes, SYBR Green DNA, 72 h; series mostly up to 12.8 µM. A digest of the protocol:
as §1

The test system of another test is Dd2. The description is as above. As to conditions: P. falciparum in erythrocytes, SYBR Green DNA, 72 h; series mostly up to 12.8 µM. An outline of the steps:
as §1

In a further test the test system is HB3. Described as above. The settings on record: P. falciparum in erythrocytes, SYBR Green DNA, 72 h; series mostly up to 12.8 µM. An outline of the steps:
as §1

The subject of the next test is P93_24. The test is described as above. As to conditions: P. falciparum in erythrocytes, SYBR Green DNA, 72 h; series mostly up to 12.8 µM. A digest of the protocol:
as §1

A further test has as its system P94_40. The description is as above. The settings on record: P. falciparum in erythrocytes, SYBR Green DNA, 72 h; series mostly up to 12.8 µM. An outline of the steps:
as §1

The next test deals with TAB113. Described as above. As to conditions: P. falciparum in erythrocytes, SYBR Green DNA, 72 h; series mostly up to 12.8 µM. An outline of the steps:
as §1

The values below come from PubChem BioAssay (NCATS).

“And” between values parts separate entries of the source, which are not always exact repeats. Equal values may be shown once. A number with no mark means an inactive call. Results filed as inconclusive are left out. The source made the active and inactive calls. Unless noted, calls follow the shape of the dose curve; as a rule, active = well fitted inhibition curve with a large enough effect; inconclusive = small, poorly fitted or top-dose-only effect; inactive = flat fitted curve, though single readings scatter.

Glucocorticoid receptor (Homo sapiens), sequence (P04150 whole entry, looked up): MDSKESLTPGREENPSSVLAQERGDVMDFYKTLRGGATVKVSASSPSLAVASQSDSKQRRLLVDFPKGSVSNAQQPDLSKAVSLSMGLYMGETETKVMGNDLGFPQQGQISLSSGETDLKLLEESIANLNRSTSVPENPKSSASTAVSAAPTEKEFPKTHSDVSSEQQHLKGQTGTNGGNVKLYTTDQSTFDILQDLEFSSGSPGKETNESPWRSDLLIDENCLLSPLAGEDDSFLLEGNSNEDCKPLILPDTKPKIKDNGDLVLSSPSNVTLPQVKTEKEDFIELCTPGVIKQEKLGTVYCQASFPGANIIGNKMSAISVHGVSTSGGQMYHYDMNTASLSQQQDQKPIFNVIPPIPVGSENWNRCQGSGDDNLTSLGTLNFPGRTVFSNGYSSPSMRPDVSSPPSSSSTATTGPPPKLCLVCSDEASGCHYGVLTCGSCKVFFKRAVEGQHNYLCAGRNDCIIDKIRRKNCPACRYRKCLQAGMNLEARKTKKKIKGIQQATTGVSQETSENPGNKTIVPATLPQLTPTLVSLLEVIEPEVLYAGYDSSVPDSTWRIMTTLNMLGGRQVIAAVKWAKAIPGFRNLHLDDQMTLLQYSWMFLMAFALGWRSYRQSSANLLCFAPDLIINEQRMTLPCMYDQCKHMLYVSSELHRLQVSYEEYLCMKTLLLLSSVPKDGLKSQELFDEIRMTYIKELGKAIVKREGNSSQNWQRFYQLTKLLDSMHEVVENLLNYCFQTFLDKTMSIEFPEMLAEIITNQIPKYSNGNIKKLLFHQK

Take `N[C@H](Cc1cc(I)c(Oc2cc(I)c(O)c(I)c2)c(I)c1)C(=O)O`: in [1], the Potency was greater than 20.6 µM.

Take `C1CCN2C[C@@H]3C[C@@H](CN4CCCC[C@H]34)[C@H]2C1`: the Potency in [1] was > 20.6 µM and > 46 µM. For the same compound, the Potency entry (in test [2]; in the test with ATS95; in the test with CP194; in the test on CP211; in the test with CP237; with CP247) was “inactive” throughout. Further, the Potency entry in the test on CP252, in the test with CP256, with CP266, in the test with CP269, with CP286 and with CP297 was “inactive” each time. Also, the Potency result in the test with CP325, in the test on DIV14, in the test on Dd2, in the test with HB3, with P93_24 and in the test with P94_40 was “inactive” in each case. Moreover, in the test with TAB113, the Potency entry was “inactive”.

For `C[C@@H]1O[C@H](O[C@@H]2[C@H](C)O[C@H](O[C@@H]3[C@H](C)O[C@H](O[C@H]4CC[C@]5(C)[C@@H](CC[C@@H]6[C@H]5C[C@@H](O)[C@]5(C)[C@@H](C7=CC(=O)OC7)CC[C@]65O)C4)C[C@@H]3O)C[C@@H]2O)C[C@H](O)[C@@H]1O`, in test [1], the Potency was greater than 20.6 µM.

Take `Cc1cc2ccc(=O)oc2cc1OC[C@@H](O)C(C)(C)O`: the Potency in test [1] was greater than 46 µM.

Take `CC/C=C\C[C@H]1C(=O)CC[C@@H]1CC(=O)O`: the Potency in test [1] is greater than 46 µM.

As for `C[C@@H](C(=O)O)c1ccc(N2Cc3ccccc3C2=O)cc1`, the Potency in test [1] is greater than 20.6 µM.

As to `C=Cc1c(C)c2cc3nc(cc4[nH]c(cc5nc(cc1[nH]2)C(C)=C5CCC(=O)O)c(CCC(=O)OC)c4C)[C@@]1(C)C3=CC=C(C(=O)OC)[C@H]1C(=O)OC` (tested in a mixture with another compound), the Potency entry (in test [2]; in the test on CP194; with CP266; in the test on CP269; with CP297; with CP325) was “inactive” throughout. Also, the Potency with ATS95 was 7.94 µM (active); with CP237, 5.01 µM (active); with CP247, 10 µM (active); with CP286, 4.47 µM (active); in the test on DIV14 it was 8.49 µM (active); in the test with Dd2, 2.24 µM (active). In addition, the Potency with HB3 was 4.47 µM (active); in the test with P93_24, 8.91 µM (active); in the test on P94_40 it was 3.55 µM (active); in the test on TAB113 it was 1.78 µM (active).

Consider `C/C1=C2N=C(/C=C3N=C(/C(C)=C4\[N-]C(C)(C5N=C1C(C)(CCC(=O)NCC(C)OP(=O)([O-])O[C@H]1C(O)C(n6cnc7cc(C)c(C)cc76)O[C@@H]1CO)C5CC(N)=O)C(C)(CC(N)=O)C4CCC(N)=O)C(C)(CC(N)=O)C\3CCC(N)=O)C(C)(C)C/2CCC(N)=O.[CH2-]C1OC(n2cnc3c(N)ncnc32)C(O)C1O.[Co]` (stereo not given in full), for which the Potency entry in the test on ATS95, with CP194, in the test on CP237, with CP247, in the test with CP252 and with CP256 was “inactive” in each case. Besides, the Potency result in the test with CP266, in the test on CP269, in the test on CP286, in the test with CP297, with CP325 and in the test on DIV14 was “inactive” in each case. Moreover, the Potency result with Dd2, in the test on HB3, with P93_24, with P94_40 and in the test with TAB113 was “inactive” each time.

In the case of `CC1C2CCC3C4CC=C5CC(N(C)C)CC[C@@]5(C)C4CC[C@@]32CN1C` (stereo not given in full), the Potency result (in [2]; in the test with ATS95; in the test on CP194; in the test with CP211; in the test with CP237; in the test with CP247) was “inactive” each time. Moreover, the Potency result in the test on CP252, in the test on CP256, in the test with CP266, in the test with CP269, with CP286 and in the test with CP297 was “inactive” each time. The Potency entry in the test with CP325, in the test with DIV14, in the test on Dd2, in the test with HB3, with P93_24 and with P94_40 was “inactive” throughout. The Potency result in the test on TAB113 is “inactive”.

`COc1ccc2cc1Oc1ccc(cc1)CC1c3c(cc4c(c3Oc3cc5c(cc3OC)CCN(C)C5C2)OCO4)CCN1C` (stereo not given): in test [2], the Potency entry is “inactive”. In addition, the Potency in the test with ATS95 is 4.47 µM (active); with CP194, 13.5 µM (active); in the test with CP211, 12 µM (active); with CP237, 2.82 µM (active); with CP247, 5.62 µM (active); in the test with CP252, 8.91 µM (active). Further, the Potency is 10 µM (active) in the test with CP256; 13.5 µM (active) with CP269; 3.98 µM (active) with CP286; 10.7 µM (active) with CP297; 12 µM (active) with CP325; 5.36 µM (active) with DIV14. Further, the Potency in the test on Dd2 is 2.24 µM (active); in the test with HB3, 7.08 µM (active); in the test on P93_24 it was 6.31 µM (active); in the test on P94_40, 8.91 µM (active); in the test with TAB113, 7.08 µM (active).
